RPL19A TOR yeast: modulators of TOR pathway RPL19A-GFP in S. cerevisiae | 330,000 compounds, 0.3% hits | S. cerevisiae RPL19A-GFP strain, flow cytometry, 3 h; stronger effect = lower value | AID 2025 | percent response vs DMSO, % at 10 µM;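 active = percent response vs DMSO below 50%; inconclusive = fewer than 70 events counted for the yeast strain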;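 note: median channel GFP fluorescence of the barcoded RPL19A-GFP strain; ratio of sample median GFP to plate DMSO average so 100% = DMSO; lower means less RPL19A-GFP as with rapamycin TOR inhibition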
MEP2 TOR yeast: yeast TOR pathway MEP2-GFP modulation; S. cerevisiae MEP2-GFP strain, flow cytometry GFP, 3 h; 100% = DMSO control level; GFP response vs DMSO, % at 10 µM; 330,000 compounds, 0.51% hits; AID 2016;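 active = GFP response versus DMSO above a set limit, roughly screen mean plus 3 SD, cut at about 180% in these data; inconclusive = fewer than 70 cells counted for a yeast strain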;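 note: median GFP fluorescence of the barcode-gated MEP2-GFP cells per well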
AGP1 TOR yeast: alters AGP1-GFP fluorescence in TOR pathway yeast screen | GFP response vs DMSO, % at 10 µM | 320,000 compounds, 0.02% hits | S. cerevisiae AGP1-GFP multiplex flow cytometry, 3 h; GFP as percent of DMSO wells | AID 2066;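 active = GFP response relative to DMSO above a set limit, near screen average plus 3 SD, cut at about 150% in these data; inconclusive = fewer than 70 cells counted for the yeast strain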;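 note: median GFP channel fluorescence of the gated AGP1 strain per well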
CIT2-GFP yeast: yeast TOR pathway CIT2-GFP modulation; S. cerevisiae CIT2-GFP strain, flow cytometry, 3 h; 100 means same as DMSO wells; GFP response vs DMSO, % at 10 µM; 320,000 compounds, 0.065% hits; AID 2029;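 active = GFP response relative to DMSO above a set limit, near the screen mean plus 3 SD, cut at about 150% in these data; inconclusive = Fewer than 70 cells measured for a yeast strain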;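 note: ratio of well median GFP fluorescence to mean of DMSO wells on the plate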
LAP4-GFP MLPCN: yeast TOR pathway LAP4-GFP modulation. S. cerevisiae LAP4-GFP multiplex, flow cytometry GFP, 3 h; median GFP as percent of DMSO wells. GFP response vs DMSO, % at 10 µM. 320,000 compounds, 0.34% hits. AID 2023;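 active = GFP response vs DMSO above a set limit, about the screen mean plus 3 SD, cut at about 150% in these data; inconclusive = under 70 cell events counted for the yeast strain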
* = called active by the depositor; ? = inconclusive; · = not tested or not shown; ! = not confirmed by another sample; [ ] = dose if it differs, or a comment. Shown are actives, neighbours in structure and some others; about 0.92% of the full set was active somewhere.

SMILES | RPL19A TOR yeast | MEP2 TOR yeast | AGP1 TOR yeast | CIT2-GFP yeast | LAP4-GFP MLPCN
COc1ccc(C(CCN(Cc2ccc(OC)c(OC)c2)C(C)=O)C(C)C)cc1 (stereo not given) | 100 | 102 | 94 | 93 | 95
CCc1ccccc1NC(=O)c1ccc(OCc2c(C)noc2C)cc1 | 96 | 98 | 94 | 88 | 96
CCC(c1nnnn1C(C)(C)C)N(Cc1ccco1)Cc1cc2cccc(C)c2[nH]c1=O (stereo not given) | 54 | 350*[may fluoresce violet] | ? | ? | 98
O=C(c1ccc(O)cc1)c1ccc(O)cc1O | 102 | 99 | 102 | 98 | 114
COc1ccc(Cl)cc1N(CC(=O)N1CCCC1)S(=O)(=O)c1ccc(C)cc1 | 47*[may fluoresce violet] | 216*[may fluoresce violet] | ? | ? | 90
CCOC(=O)Cn1c(CN2CCOCC2)nc2c1c(=O)[nH]c(=O)n2C | 93 | 97 | 98 | 112 | 96
Cc1ccc(Cl)cc1N1CCN(C(=O)CSc2ccsc2[N+](=O)[O-])CC1 | 98 | 184* | 97 | 98 | 117
CCNc1nc(NCC)n2c(SCC(=O)NC34CC5CC(CC(C5)C3)C4)nnc2n1 | 100 | 101 | 98 | 100 | 103
Nc1ccc(C(=O)O)c(O)c1 | ? | 94 | 84 | 79 | 384*![may fluoresce red]
Nc1cccc2c1C(=O)N(C(=O)/C=C/c1ccc(F)cc1)C2=O | 89 | 127 | 19 | ? | 206*[may fluoresce violet]
COc1ccc(C2CC(c3ccccc3O)=NN2C(=O)c2ccccc2)cc1OC (stereo not given) | 103 | 102 | 99 | 106 | 94
O=C1CN(C(=O)C2CCC(=O)N(CCc3ccc(Cl)cc3)C2)CCN1 (stereo not given) | 107 | 101 | 93 | · | 81
O=C1c2cccc3c([N+](=O)[O-])ccc(c23)C(=O)N1c1nccs1 | 109 | 218* | 89 | 126 | 149
O=C(/C=C/c1ccco1)Oc1cc(Br)cc(/C=N/NC(=O)c2ccccc2O)c1 | 37*[may fluoresce violet] | 296*[may fluoresce violet] | 18 | ? | 72
C/C(=N\NC(=O)c1nonc1N)c1cccs1 | 102 | 233* | 101 | 99 | 127
COc1ccc(C(=O)Nc2ccnn2C2CCN(C(=O)CCC(F)(F)F)CC2)cc1 | 92 | 118 | 111 | 112 | 112
CCC(=O)NC(c1ccc(C)cc1)c1cc(Cl)c2cccnc2c1O (stereo not given) | 93 | 94 | 89 | 89 | 91
Cn1ccnc1SCC(=O)Nc1ccc2nc(SCC(=O)NC3CC3)sc2c1 | · | 280*[may fluoresce violet] | ? | ? | 90
C[C@@]12CCC[C@@](C)(C(=O)O)C1CC[C@@]13C[C@@H](NCc4ccccc4)[C@@](C)(CCC12)C3 (stereo not given in full) | 95 | 94 | 103 | 103 | 104
COc1ccccc1N1CCN(C2CCCCC2NS(=O)(=O)c2ccccc2)CC1 (stereo not given) | 102 | 102 | 104 | 108 | 104
O=C(O/N=C(\c1ccccc1)c1ccncc1)c1ccccc1Cl | 65 | 74 | 59 | 44 | 152*
COc1ccc(-c2nn(-c3ccccc3)cc2C(=O)N/N=C/c2ccc([N+](=O)[O-])o2)cc1 | 114 | 204* | 120 | 228* | 181*
C=CCN1C(=O)c2ccccc2NC1c1cc(Br)cs1 (stereo not given) | 55 | 279*[may fluoresce violet] | 23 | ? | 92
CCC(C)NCCCOc1cc(Cl)ccc1Cl (stereo not given) | 42*[may fluoresce violet] | 609*[may fluoresce violet] | · | ? | 124
CC(C)NC(=O)Cn1nnc(-c2cccc(NC(=O)c3ccccc3F)c2)n1 | 45*[may fluoresce violet] | 600*[may fluoresce violet] | 19 | ? | 103
SMILES | RPL19A TOR yeast | MEP2 TOR yeast | AGP1 TOR yeast | CIT2-GFP yeast | LAP4-GFP MLPCN
Cc1ccc(S(=O)(=O)c2cc3c(=O)n4ccccc4nc3n(C3CCCC3)c2=N)cc1 | ? | 291*[may fluoresce red and violet] | ? | ? | 93
O=C(Nc1ccc(Cl)cc1)C(Cl)C(=O)c1ccccc1 (stereo not given) | 102 | 90 | 97 | 102 | 107
CCOc1cc(N2CCOCC2)c(OCC)cc1NC(=O)c1ccc(-n2ccnc2)c([N+](=O)[O-])c1 | 97 | 98 | 95 | 100 | 96
COc1ccc(NC(=O)C2C3C=CC(C3)C2C(=O)NCc2ccco2)c(OC)c1 (stereo not given) | 63 | 195* | 27 | 102 | 95
COc1cccc(/C=C2\CCCCC2=O)c1 | 43*[may fluoresce violet] | 426*[may fluoresce violet] | ? | ? | 75
Cc1oc(-c2cccc(Cl)c2)nc1CN1CCC(C(=O)NCCCN2CCCC2=O)CC1 | 93 | 101 | 93 | 93 | 99
CN1CCN(c2ccccc2NC(=O)c2cc3ccccc3o2)CC1 | 102 | 112 | 105 | 100 | 115
Cc1ccc(OC2CCN(C(=O)C3CCC(=O)N(C4CC4)C3)CC2)cc1 (stereo not given) | 93 | 77 | 92 | 87 | 79
C(=N\Nc1ccccn1)/c1c[nH]c2ccccc12 | 68 | 207* | 27 | 103 | 115
O=c1c2ccccc2nnn1CCO | 112 | 111 | 108 | 118 | 93
C=CCn1c(=N)c(C#N)cc2c(=O)n3ccccc3nc21 | 67 | 240* | ? | 110 | 73
CN(CCOc1ccc(Cl)cc1)C(=O)C1CCN(C(=O)c2ccc(F)cc2)CC1 | 110 | 108 | 88 | 119 | 71
COc1ccccc1C(C#N)c1cccc(Cl)n1 (stereo not given) | 104 | 101 | 103 | 95 | 94
O=S(=O)(c1ccc(Cl)cc1)c1snnc1-c1ccccc1 | 104 | 110 | · | 107 | 165*
CNC(=O)c1cc2c(=O)n3cc(C)ccc3nc2n(C(C)C)c1=N | 31*[may fluoresce violet] | 195*[may fluoresce violet] | ? | ? | 84
CS(=O)(=O)N1CCN(c2ccccc2NC(=O)c2cc3ccccc3o2)CC1 | 24*[may fluoresce violet] | 345*[may fluoresce violet] | ? | ? | 88
COc1ccc2cc(C(N)=O)c(=Nc3ccc(C)cc3)oc2c1 | 102 | 106 | 107 | 106 | 102
CN(C)c1ccc(NC(=S)NC23CC4CC(CC(C4)C2)C3)cc1 | 105 | 108 | 110 | 109 | 104
CCCn1c(=N)c(C#N)cc2c(=O)n3ccccc3nc21 | 73 | 298*[may fluoresce violet] | 16 | ? | 80
CC(=O)c1cc2c(cc1NS(=O)(=O)c1ccccc1)OCO2 | 101 | 99 | 100 | 86 | 97
O=C1c2ccccc2-c2onc3ccc(Oc4ccccc4)c1c23 | 83 | 166 | 90 | 125 | 234*
COc1ccc(-c2cc(C(=O)Nc3cccnc3Cl)no2)cc1OC | 24*[may fluoresce violet] | ? | ? | ? | 65
CCOc1cc(/C=C2\N=C(C)OC2=O)cc(Cl)c1OCC(=O)OC | 103 | 96 | 96 | 106 | 170*
CCN(CC)c1ccc2c(C)cc(=O)oc2c1 | 98 | 96 | 92 | 78 | 122
Cc1ccc(C)c(N2CCN(c3ccc4cc(S(=O)(=O)N5CCCCC5)ccc4n3)CC2)c1 | 96 | 97 | 94 | 96 | 90
COc1ccc(C(=O)NC(=S)Nc2ccc(N3CCOCC3)cc2)cc1Cl | 98 | 104 | 91 | 99 | 99

Assay outcomes: PubChem BioAssay, NMMLSC
